This is a sample that favours compounds with a hit; in the whole collection about 13% have one here.
Pf growth 96h: Primary qHTS for delayed death inhibitors of the malarial parasite plastid, 96 hour incubation; P. falciparum luciferase reporter growth, 96 h; Potency, µM (top dose mostly 28.7 µM), for the others: at the top dose activity change, negative = inhibition, actives largely listed as inhibitors; 320,000 compounds, 6.9% hits; AID 504834, 2011; note: potency is the fitted concentration of half-maximal effect
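P. falciparum expressing integrated firefly luciferase grown in erythrocytes (2% hematocrit, 0.05% parasitemia final) with compounds for 96 hours at 37 C, 5% CO2. Growth inhibition read as loss of luminescence after adding luciferase detection reagent.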
HCV inhibitor: qHTS Assay for Inhibitors of Hepatitis C Virus (HCV). 340,000 compounds, 3.4% hits. Potency, µM (series often up to 41.8 µM), inactives show at the top dose activity change, negative = inhibition, hits mostly inhibitors. Huh7.5.1 HCVcc-Cre infection, luciferase reporter, 44 h. AID 651820, 2012; note: potency is the fitted concentration of half-maximal effect
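Infectious HCVcc-Cre (~0.5 moi) was added to cells just after compound, with cells seeded 4 h earlier at 1,000 per well. Luciferase activity after 44 h culture reported infection; substrate was incubated 15 min at room temperature before reading.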
Pf growth 48h: Primary qHTS for delayed death inhibitors of the malarial parasite plastid, 48 hour incubation; P. falciparum luciferase growth in erythrocytes, 48 h; Potency, µM (top dose mostly 28.7 µM), without a hit: at the top dose activity change, negative = inhibition, hits mostly inhibitors; 310,000 compounds, 5.9% hits; AID 504832, 2011; note: potency is the fitted concentration of half-maximal effect
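Parasite viability was followed by luminescence of a genomically integrated firefly luciferase. Cultures held 0.1% parasitemia at 2% hematocrit (final), incubated under 5% CO2 at 37 C.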
HCMV inh: qHTS Assay for inhibitors of the human cytomegalovirus (HCMV) | HFF cells, HCMV-luciferase reporter, 72 h; active compounds read low | activity change, negative = inhibition, % at 57.5 µM | 410,000 compounds, 4.5% hits; in the data active = activity change below about -60%; inconclusive = no clear call, values can overlap the other calls; inactive = above about -39%
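After 16 h attachment at 37C, HFF cells received test compound and HCMV-luciferase (1 PFU/cell); reporter luminescence read 72 h later, data normalized against buffer-only and known inhibitor Salinomycin.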
The depositor's hits bear a star; ? = inconclusive; . = no result shown; [ ] = another dose, or the depositor's remark. Unless noted, calls come from the whole dose curve; as a rule, active = well fitted inhibition curve with a large enough effect; inconclusive = small, poorly fitted or top-dose-only effect, or another doubt; inactive = no such curve, though single readings can be large or run the other way. % is set by controls: 0 for no effect and ±100 for the full control effect.

SMILES	Pf growth 96h	HCV inhibitor	Pf growth 48h	HCMV inh
Cc1ccc(/C=C2/SC(=S)N(CCC(=O)N3CCN(c4ccccc4)CC3)C2=O)cc1	16%	17%	-4%	.
O=C(NC(=S)NCC1CCCO1)c1ccc([N+](=O)[O-])cc1 (centres undefined)	0.59µM*	14%	25%	14
O=C(Nc1ccccc1C(=O)O)c1cccc(S(=O)(=O)N2CCCC2)c1	.	.	.	8
CC(c1nc2ccccc2n1Cc1ccccc1)n1c(-c2cnccn2)nc2ccccc21 (centres undefined)	.	.	.	14
CCOC(=O)C1(CC2CCCCO2)CCN(C(=O)Nc2ccccc2SC)CC1 (centres undefined)	12µM*	-1%	?	?
Cc1cccc(CN2C[C@]34C=C[C@@H](C[C@@H]3S2(=O)=O)O4)c1	18%	7%	29%	1
O=C(Nc1c2c(nc3ccccc13)CCCC2)c1ccccc1Cl	-18%	13%	18%	-30
CSCCC(NC(=O)CCC(=O)OCC(=O)[C@@]1(O)CCC2[C@@H]3CCC4=CC(=O)C=C[C@]4(C)C3[C@@H](O)C[C@@]21C)C(=O)O (some centres undefined)	?	6%	5.2µM*	89
CC(C)(C)C(=O)Nc1ccc(N2CCN(c3ccc(C(F)(F)F)cn3)CC2)nc1	?	-10%	?	-10
CCC(C)NC(=O)c1cc(-c2cccc(OC)c2)on1 (centres undefined)	.	.	.	97
C=C1N(S(=O)(=O)C(F)(F)F)CC[C@@]12c1ccccc1N(C)[C@@H]2c1cn(C)c2ccccc12	.	.	.	6
CCN(CC)c1nc(N2CCOCC2)c(C#N)c2c1CN(C)CC2	10µM*	?	?	-10
CC1=C(C(=O)OC2CCCCC2)C(c2cccc([N+](=O)[O-])c2)NC(=O)N1 (centres undefined)	0%	11µM*	-7%	-2
CCc1cccc(NC(=O)Cn2c3[n+](c4ccc(C(F)(F)F)cc42)CCCCC3)c1	1µM*	?	4.7µM*	-64*
Brc1ccc(-c2cn3cc(Cc4ccccc4)sc3n2)cc1	.	.	.	103
CCOC(=O)c1c(NC(=O)CC2SC(N)=NC2=O)sc2c1CCC(C)C2 (centres undefined)	44%	?	?	6
Cc1nc2c(cc1C(=O)N/N=C/c1ccc(O)c(O)c1)c(=O)n(C)c(=O)n2C	21%	?	22%	-74*
Cc1ccc(Cn2cc(C(=O)c3ccc4c(c3)OCO4)c(=O)c3cc(C)ccc32)cc1	.	.	.	-26
O=C(O)CC1Oc2ccc(Cl)cc2NC1=O (centres undefined)	5.2µM*	4%	11%	17
CC1(C)N=C(SCC(=O)Nc2ccc(Cl)cc2)C(c2ccccc2)=N1	.	?	.	-80*
COc1ccc(/C=N/NC(=O)c2ccccc2O)cc1CN1CCOCC1	7%	14%	0%	44
COc1ccc(C(=O)N2c3ccccc3C(C)(c3ccc(Cl)cc3)CC2(C)C)cc1 (centres undefined)	.	.	.	-93*
COc1ccc(C(C(=O)NC2CCCCC2)N(C(=O)c2sc(C)nc2C)c2ccc(C(C)=O)cc2)cc1 (centres undefined)	9.3µM*	-11%	?	-4
O=C(COc1ccc(C(=O)c2ccc(F)cc2)cc1)Nc1cccc(S(=O)(=O)N2CCOCC2)c1	.	6.3µM*	.	-18
CC(=O)c1cccc(NC(=O)c2ccc(-n3c(C)nnc3C)cc2)c1	.	.	.	18
SMILES	Pf growth 96h	HCV inhibitor	Pf growth 48h	HCMV inh
CCC(C)(C)NC(=O)C1CCC(CNS(=O)(=O)c2ccc3c(c2)CC(C)N3C(C)=O)CC1 (centres undefined)	.	.	.	14
Cc1ccc(Cc2c(-c3ccco3)nc3c(C)cc(Br)cn23)cc1	.	.	.	-102*
CCN(CC)S(=O)(=O)c1ccc(OC)c(NC(=O)CSc2ccccc2)c1	?	-24%	-16%	31
CCn1cc(C(=O)NCc2ccccn2)c(=O)c2cc(F)c(N3CCN(C)CC3)cc21	20%	-6%	-21%	-16
COc1ccc(Cl)cc1NC(=O)Cn1cnc2sc(C)c(S(=O)(=O)N3CCN(c4ccccc4OC)CC3)c2c1=O	.	.	.	15
O=[N+]([O-])c1cc(-c2nc(-c3ccccc3)no2)ccc1N1CCOCC1	.	.	.	35
CCCCNC(=O)c1onc(CSc2nc3ccccc3[nH]2)c1C(=O)NCCCC	3.3µM*	-8%[8.37 µM]	1.5µM*	-13
CC(=O)Nc1ccc(S(=O)(=O)N2CCN(CCN3CCOCC3)CC2)cc1Cl	15%	15%	2.1µM*	22
COc1cccc(NC(=O)CCSc2ccc3ccccc3n2)c1	6.6µM*	11%	43%	-1
Cc1ccc(NC(=O)Cc2n[nH]c(=O)c3ccccc23)cc1S(=O)(=O)N1CCCCCC1	?	10µM*	?	-69*
CCOc1ccc(N2CC(C)Cn3c2nc2c3c(=O)n(CC(=O)O)c(=O)n2C)cc1 (centres undefined)	.	.	.	21
